Molecules are shown by their SMILES. Several values for one entry are separate records, joined by “and”; a condition that tells them apart may be missing. Identical values can stand only once. Activity calls are given as the source filed them. No rule for the calls is given here.

The target of this experiment is L-lactate dehydrogenase (Plasmodium falciparum (isolate CDC / Honduras)) (UniProt Q27743). Put plainly: PfLDH activity inhibition – cell lysate, 3D7 strain, counter-screen for P. falciparum growth inhibition project (AID 2304).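 Also: 0% = vehicle and 100% = reference inhibitor.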 The note with it: P. falciparum 3D7 crude extract, LDH APAD/NBT absorbance; at 2 µM; active compounds read high. A general note: Counterscreens check selectivity or assay interference.
Sequence of L-lactate dehydrogenase (Plasmodium falciparum (isolate CDC / Honduras)) (Q27743 whole entry, looked up): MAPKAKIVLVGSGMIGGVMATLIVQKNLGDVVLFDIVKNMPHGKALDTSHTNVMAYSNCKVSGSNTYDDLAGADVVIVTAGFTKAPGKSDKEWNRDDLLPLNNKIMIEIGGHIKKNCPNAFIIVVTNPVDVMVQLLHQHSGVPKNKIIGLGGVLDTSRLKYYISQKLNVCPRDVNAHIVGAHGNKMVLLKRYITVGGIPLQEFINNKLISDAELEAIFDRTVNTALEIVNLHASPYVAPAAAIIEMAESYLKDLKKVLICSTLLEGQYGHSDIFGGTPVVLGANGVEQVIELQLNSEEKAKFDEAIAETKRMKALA
Consider `CCNc1cc(C(=O)N[C@@H](Cc2ccccc2)[C@H](O)CNCCc2ccccc2)cc(N2CCCC2=O)c1`, for which the inhibition (as a rule, the relative decrease from the control value, in per cent) is 2% (inactive).

On to `COc1cc(C(F)(F)F)c2cc(CNCCCNc3nc4ccccc4[nH]3)[nH]c2c1`, for which the inhibition is -6% (inactive).

Turning to `FC(F)(F)c1cccc(CNCCCCCNCc2ccc(Cl)cc2)c1`, the inhibition was -5% (inactive).

`CC(=O)Nc1ccc(CN2Cc3ccc(NC(=O)Nc4ccc(Oc5ccccc5)cc4)cc3C2)s1`: the inhibition is 6% (inactive).

As to `COCc1cccc(-c2cc(-c3ccc(S(C)(=O)=O)cc3)cnc2N)c1`, the inhibition is -2% (inactive).

For `CCCCCCCCNc1c2ccc(Cl)cc2nc2ccc(OC)cc12`, the inhibition was -3% (inactive).

With `Oc1ccc(Cl)cc1CN1CCCC(COC(c2ccc(F)cc2)c2ccc(F)cc2)C1` (stereo not drawn), the inhibition is 3% (inactive).

As for `CN1CCN(Cc2ccc(-c3cc4nccc(Nc5ccc(Oc6ccccc6)cc5)c4cc3Cl)o2)CC1`, the inhibition was -5% (inactive).

As to `O=C(NCC1CCN(Cc2ccc(F)cc2)C1)c1cc(-c2cccc(C(F)(F)F)c2)cs1` (stereo not drawn), the inhibition is -2% (inactive).

As to `Cn1ccnc1S(=O)(=O)CCNCc1ccc(-c2ccc3ncnc(Nc4ccc(OCc5cccc(F)c5)c(Cl)c4)c3c2)o1`, the inhibition is -3% (inactive).

Turning to `CCC(CC(NCCCCNC(=O)c1ccc(NC(=O)c2ccc(Cl)cc2)cc1)c1ccccc1)c1ccccc1OC` (stereo not drawn), the inhibition was -1% (inactive) and 1% (inactive).

As to `N#CC(c1ccc(Br)cc1)c1ccc2c(C(F)(F)F)cc(C(F)(F)F)nc2n1` (stereo not drawn), the inhibition was -2% (inactive).

On to `O=C(CCCCCNC(=O)c1ccc(O)c(-c2ccc(Cl)c(Cl)c2)c1)NCCN1CCCCC1`, for which the inhibition was 0% (inactive).

For the origin of these results see PubChem BioAssay.
